Consider 49 compounds from PubChem BioAssay AID1851 (National Center for Advancing Translational Sciences (NCATS), 2009).

The campaign covered roughly 16,000 compounds. About 5,700 (36%) were called active. Inconclusive results (about 24%) are left out. Calls follow the shape of the dose curve; as a rule, active = well fitted curve in the direction sought with a large enough effect; inconclusive = small, poorly fitted or top-dose-only effect, or effect the other way; inactive = no such curve, though single readings can be large or run the other way. Some of the results follow.
% is scaled to controls: 0 for no effect and ±100 for the full control effect.

In this assay the target is Cytochrome P450 1A2 (Homo sapiens) (UniProt P05177). Description: Cytochrome panel assay with activity outcomes. Particulars: recombinant CYP, pro-luciferin dealkylation, luminescence, p450-cyp1a2; series mostly up to 57.1 µM; activity, negative = inhibition: at the top concentration.
Chain of Cytochrome P450 1A2 (Homo sapiens) (P05177 whole entry, looked up): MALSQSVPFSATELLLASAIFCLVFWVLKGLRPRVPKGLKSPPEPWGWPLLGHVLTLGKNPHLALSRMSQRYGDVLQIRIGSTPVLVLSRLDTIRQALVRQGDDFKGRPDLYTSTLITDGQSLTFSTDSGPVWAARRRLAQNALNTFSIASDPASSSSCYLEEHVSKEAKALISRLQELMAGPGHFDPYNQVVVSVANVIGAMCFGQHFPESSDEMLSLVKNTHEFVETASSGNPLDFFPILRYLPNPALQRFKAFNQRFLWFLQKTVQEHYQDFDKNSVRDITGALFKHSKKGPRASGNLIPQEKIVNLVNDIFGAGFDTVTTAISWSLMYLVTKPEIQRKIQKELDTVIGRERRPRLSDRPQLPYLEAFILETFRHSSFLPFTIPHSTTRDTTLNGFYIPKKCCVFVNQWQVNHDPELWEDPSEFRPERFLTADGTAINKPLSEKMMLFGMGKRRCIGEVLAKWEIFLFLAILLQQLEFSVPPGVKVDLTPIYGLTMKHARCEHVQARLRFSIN
With `Cc1ccc(OCC(=O)N/N=C\c2c(C)n(C)c3ccccc23)c([N+](=O)[O-])c1`, the half-maximal activity concentration (AC50) was 562 nM (active).

Consider `FC(F)(F)c1nc(N2CCCC2)ncc1-c1nnnn1-c1ccccc1`, for which the “activity, negative = inhibition” value was -21.7% (inactive).

Regarding `[N-]=[N+]=NC[C@@H]1O[C@@H](n2cnc3c(N)ncnc32)[C@@H]2O[C@@H]21`, the activity, negative = inhibition was -13.8% [at 11.4 µM] (inactive).

In the case of `O=C(CN1C(=O)c2ccccc2C1=O)NC1(C(=O)O)CCCC1`, the “activity, negative = inhibition” value was -2.12% [at 2.29 µM] (inactive).

With `Cc1ccc(-c2ccc(=O)n(CC(=O)NCCN3CCCCC3C)n2)cc1` (centres undefined), the “activity, negative = inhibition” value was -19.8% (inactive).

Consider `COc1ccccc1-c1nc(NCc2ccccc2)c2ccccc2n1`, for which the half-maximal activity concentration (AC50) is 398 nM (active).

With `COc1cccc(-c2nc(NCc3cccs3)c3ccccc3n2)c1`, the half-maximal activity concentration (AC50) was 316 nM (active).

Take `O=C(O)Cn1ccnc1[N+](=O)[O-]`: the “activity, negative = inhibition” value was -3.98% [at 11.4 µM] (inactive).

For the compound `Clc1ccc(CSc2nnc(-c3sccc3-n3cccc3)o2)cc1`, the concentration at half-maximal activity (AC50) is 2820 nM (active).

As to `COc1ccc2[nH]cc(CCNc3ccnc(-c4ccccc4C)n3)c2c1`, the AC50 was 316 nM (active).

With `Cc1ccc(C2/C(=C(/O)c3ccccc3)C(=O)C(=O)N2CCN2CCOCC2)o1` (centres undefined), the “activity, negative = inhibition” value is -25.3% (inactive).

Regarding `COC(=O)C1CCN(c2cc(=O)n(C3CCCCC3)c(=O)[nH]2)CC1`, the “activity, negative = inhibition” value is -5.49% (inactive).

In the case of `CCOc1nc(NCCN2CCOCC2)nc(Nc2ccc(C)cc2)n1`, the “activity, negative = inhibition” value was -28% (inactive).

As to `CSc1nc(C)c2c(n1)N(c1ccc(C(C)C)cc1)CC2`, the AC50 is 2000 nM (active).

For `CC(C)COC[C@H](CN(Cc1ccccc1)c1ccccc1)N1CCCC1`, the “activity, negative = inhibition” value is 5.78% (inactive).

On to `Cc1nn(C)c(C(=O)NNC(=S)Nc2ccc(Cl)cc2)c1[N+](=O)[O-]`, for which the “activity, negative = inhibition” value is -6.63% (inactive).

Take `CCCn1c(-c2ccccc2)nc2c(=O)n(C)c(=O)[nH]c21`: the “activity, negative = inhibition” value was 16.6% (inactive).

For `O=C(O)c1cc(C(=O)C(=O)c2cc(C(=O)O)c(O)c3ccccc23)c2ccccc2c1O`, the activity, negative = inhibition was -6.52% [at 11.4 µM] (inactive).

As to `O=S(=O)(Nc1ccc(Cc2ccncc2)cc1)c1ccc(Br)cc1`, the AC50 is 44.7 nM (active).

Consider `CCC(C)C(NC(=O)OCc1ccccc1)C(=O)OCN1C(=O)c2ccccc2C1=O` (centres undefined), for which the “activity, negative = inhibition” value was -13.3% (inactive).

As to `CCC(=O)NC(=S)N1CCN(c2ccc([N+](=O)[O-])cc2Cl)CC1`, the concentration at half-maximal activity (AC50) is 12600 nM (active).

For `CCCN(C(=O)Cc1nc(N)n[nH]1)C1(C(=O)Nc2ccccc2C)CCCCC1`, the “activity, negative = inhibition” value was -8.95% (inactive).

Regarding `CCn1c(SCC(=O)NC2CCCc3ccccc32)nnc1-c1cccs1` (centres undefined), the “activity, negative = inhibition” value is -21.7% (inactive).

In the case of `O=S(=O)(Nc1ccc(Cc2ccncc2)cc1)c1ccc(Cl)c(Cl)c1`, the concentration at half-maximal activity (AC50) is 126 nM (active).

Regarding `Cc1nonc1NC(=O)OCCN1CCOC1=O`, the “activity, negative = inhibition” value was -12.4% (inactive).

For the compound `CCOC(=O)CC(NC(=O)c1cccs1)c1ccc(OCC)cc1` (centres undefined), the half-maximal activity concentration (AC50) was 12600 nM (active).

On to `COc1ccc(C2N=C(N)N=C(N)N2c2ccccc2OC)cc1OC` (centres undefined), for which the “activity, negative = inhibition” value is 1.06% (inactive).

For `NC(=O)C1=CN([C@@H]2O[C@@H](COP(=O)(O)OP(=O)(O)OC[C@@H]3O[C@H](n4cnc5c(N)ncnc54)[C@@H](OP(=O)(O)O)[C@@H]3O)[C@H](O)[C@@H]2O)C=CC1`, the “activity, negative = inhibition” value was 10.8% (inactive).

As to `CCn1c(SCC(=O)N2CCOCC2)nc2oc3c(Cl)cc(Cl)cc3c(=O)c2c1=O`, the concentration at half-maximal activity (AC50) is 12600 nM (active).

For `CC(C)[C@H](N)c1nnc(SC/C=C/c2ccccc2)o1`, the AC50 is 631 nM (active).

On to `CCOC(=O)c1sc(NC(=O)CSc2nc(C)cc(C)n2)c(C#N)c1C`, for which the AC50 was 10000 nM (active).

As for `CO[C@@H]1COC(=O)[C@H](CCSC)NC(=O)C/C=C\[C@@H](C)COC(=O)[C@@H]2CCCN2C(=O)C/C=C\[C@H]1C`, the activity, negative = inhibition is 7.24% [at 11.4 µM] (inactive).

As to `CNc1ncnc2ccc(-c3ccccc3C#N)cc12`, the AC50 was 1000 nM (active).

As to `O=C1/C(=C\c2ccccn2)SC(=S)N1Nc1ncc(C(F)(F)F)cc1Cl`, the half-maximal activity concentration (AC50) was 8910 nM (active).

Consider `COc1ccc(NC(=O)N(C2CCCCC2)C(C)c2cccnc2)c(OC)c1` (centres undefined), for which the AC50 is 14100 nM (active).

For `COc1c2occc2c(OC)c2c(=O)cc(C)oc12`, the AC50 was 20 nM (active).

Turning to `COC(=O)[C@@]1(Cc2ccc(F)cc2)[C@H]2c3cc(C(=O)N(C)C)n(Cc4ccc(C(F)(F)F)nc4)c3C[C@H]2CN1C(=O)c1ccccc1`, the “activity, negative = inhibition” value is -10.8% (inactive).

On to `O=C1NC(c2ccc(Br)cc2)Nc2sc3c(c21)CCC3` (centres undefined), for which the AC50 is 2510 nM (active).

Take `Cc1ccc(OCC(O)Cn2c3ccccc3c3ccccc32)cc1` (centres undefined): the AC50 was 1410 nM (active).

`c1ccc(CCc2nc(-c3ccccc3)no2)cc1`: the AC50 was 2820 nM (active).

`Cc1ccc(CSc2nnc(-c3ccncc3)n2CC2CCCO2)cc1` (centres undefined): the “activity, negative = inhibition” value is -21.2% (inactive).

In the case of `CCCCc1ccc(NC(=S)NCc2cccs2)cc1`, the concentration at half-maximal activity (AC50) is 8910 nM (active).

`CCCC(=O)NNC(=O)Nc1ccccc1`: the “activity, negative = inhibition” value is -5.14% (inactive).

With `O=C(Nc1cccc(C(F)(F)F)c1)c1ccc(Cn2cc(Br)cn2)o1`, the concentration at half-maximal activity (AC50) is 2000 nM (active).

On to `O=C(CCc1nc(-c2ccccc2)no1)NCCc1ccccc1`, for which the AC50 is 2820 nM (active).

With `N#C[C@@H](N=Nc1ccccc1C(=O)O)C(N)=O`, the activity, negative = inhibition is -8.23% [at 11.4 µM] (inactive).

Consider `COc1ccc(C(=O)N2CCC3(CC2)CCN(c2ncccn2)CC3)cc1`, for which the “activity, negative = inhibition” value was -11.8% (inactive).

Regarding `Cc1ccc(-n2nc(C)c3c2OC(N)=C(C#N)C3c2ccco2)cc1` (centres undefined), the concentration at half-maximal activity (AC50) was 8910 nM (active).

Consider `c1csc(CNc2nc(-c3ccc4c(c3)OCO4)nc3ccccc23)c1`, for which the concentration at half-maximal activity (AC50) was 794 nM (active).
